The source of these data is PubChem BioAssay.

Active and inactive are the calls of the source.

The nature of assay [1]: small molecules captured by biotinylated probe aFSTL3 – biochemical, small-molecule microarray, fluorescence 635/667, stem cell growth factor project, primary screen (AID 1064).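 Also: measures binding of the biotinylated anti-FSTL3 antibody to printed compounds.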 The note with it: higher = more signal.
A short description of assay [2]: binders from COS7 lysate, DM2A8 probe, primary screen, torsin A project, cell lysate, small-molecule microarray, fluorescence 635/667 (AID 1065). The settings on record: higher = more signal, COS7 lysate expressing mutant human TOR1A.
A short description of assay [3]: small molecules captured by biotinylated probe aFGF2 – biochemical, small-molecule microarray, fluorescence 635/667, stem cell growth factor project, primary screen (AID 1067).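 Also: measures binding of biotinylated aFGF2 protein to printed compounds on slides; z-score merges feature fluorescence and signal-to-noise across triplicate slides.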 The settings on record: higher = more signal.
Assay [4] is described as follows: small molecules captured by biotinylated probe aFGF10 – biochemical, small-molecule microarray, fluorescence 635/667, stem cell growth factor project, primary screen (AID 1071).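 Also: score merges 667 nm spot intensity and signal to noise from triplicate slides.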 The settings on record: higher = more signal.
Assay [5] addresses Neurogenic locus notch homolog protein 2 (Homo sapiens) (UniProt Q04721). Nature of the assay: small molecules binding Notch2 protein – biochemical, small-molecule microarray, 635 nm fluorescence, stem cell growth factors, primary screen (AID 1073). The settings on record: higher = more signal.
Assay [6] has as its target Pro-neuregulin-1, membrane-bound isoform (Homo sapiens) (UniProt Q02297). The experiment in a line: small molecules binding neuregulin-1 protein – biochemical, small-molecule microarray, fluorescence 635/667, psychiatric disease protein project, primary screen (AID 1075).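 Also: score combines 667 nm spot fluorescence with signal to noise.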 The settings on record: NRG1 binding, 635 nm fluorescence, higher = more signal.
For assay [7], the system named is Neuregulin-1 EGF-like domain. Nature of the assay: small molecules binding NRG1 EGF domain – biochemical, small-molecule microarray, 635 nm fluorescence, primary screen (AID 1081).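 Also: binding of the protein to compounds printed on small-molecule microarray slides.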 The note with it: higher = more signal.
Assay [8] in a line: FRG1 expression reporter modulators in myotubes – cell-based, C2C12 myotubes, firefly/Renilla luciferase, luminescence, FRG1 inhibition for FSHD, primary screen (AID 1084). The note with it: FRG1 promoter luciferase, higher = more signal, called active from +8 up or from −8 down.
A short description of assay [9]: small molecules captured by biotinylated probe aFST – biochemical, small-molecule microarray, fluorescence 635/667, stem cell growth factor project, primary screen (AID 1086).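 Also: score merges 667 nm fluorescence with signal-to-noise of each printed compound spot.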 The settings on record: higher = more signal.
The nature of assay [10]: binders of probe aHhip on microarray, primary screen, stem cell growth factor project, biochemical, small-molecule microarray, fluorescence 635/667 (AID 1087).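 Also: score merges spot fluorescence at 667nm with spot signal to noise ratio.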 The note with it: higher = more signal.
The test system of assay [11] is PRMT1 (protein arginine N-methyltransferase 1). The experiment in a line: small molecules binding arginine methyltransferase PRMT1 – biochemical, small-molecule microarray, 635 nm fluorescence, primary screen (AID 1088).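 Also: binding of Prmt1 protein to compounds spotted on small-molecule microarray slides.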 The note with it: higher = more signal.
Assay [12] is described as follows: growth effects on S. cerevisiae YJM789 – YJM789 clinical isolate, OD600, 24 h, basal, primary screen (AID 1089).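 Also: growth of clinical yeast isolate S. cerevisiae YJM 789 seeded 1000 cells per well; test concentration not given here.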 The settings on record: higher = more signal, called active from +8 up or from −8 down.
Assay [13] can be described thus: S. pombe growth modifiers, basal conditions – strain 972, OD600, 24 h, no modulator, primary screen (AID 1090).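 Also: basal condition with compound alone and no growth modifier present; test concentration not given here.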 The settings on record: S. pombe 972 growth, higher = more signal, called active from +8 up or from −8 down.
Assay [14] can be described thus: budding yeast growth modifiers under rapamycin – strain BY4716, OD600, 96 h, primary screen (AID 1091). Also: test concentration not given here. The note with it: S. cerevisiae BY4716 + rapamycin, higher = more signal, called active from +8 up or from −8 down.
The target of assay [15] is Torsin-1A-interacting protein 2 (Homo sapiens) (UniProt Q8NFQ8). The experiment in a line: small molecules binding lysate-expressed LULL1 – cell lysate, human LULL1 lysate, 635/667 nm fluorescence, primary screen (AID 1092).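 Also: probe is lysate of COS7 cells overexpressing human LULL1; score merges per-feature 667 nm fluorescence with signal-to-noise.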 The settings on record: small-molecule microarray, hLULL1 lysate binding, 635 nm fluorescence; higher = more signal.
Assay [16] is described as follows: optical density change of DRC41 E. coli – strain DRC41, OD650, 24 h, E. coli filamentation project, primary screen (AID 1093).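 Also: MC1000 strain lacking acrAB efflux and sulA so SOS filamentation is blocked; test concentration not given here.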 The note with it: E. coli DRC41 growth, higher = more signal, called active from +8 up or from −8 down.
The nature of assay [17]: probe aLefty2 binding to arrayed compounds – biochemical, biotinylated probe, 635/667 nm fluorescence, primary screen (AID 1094).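 Also: score merges spot fluorescence near 667 nm with spot signal-to-noise ratio.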 The settings on record: small-molecule microarray, higher = more signal.
In assay [18] the test system is Noggin (protein binding on small-molecule microarray). Nature of the assay: small molecules binding Noggin protein – biochemical, 635/667 nm fluorescence, primary screen (AID 1095).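 Also: score merges 667 nm feature fluorescence with signal to noise over triplicate slides.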 The settings on record: 635 nm fluorescence, higher = more signal.
Assay [19] concerns the target Neurogenic locus notch homolog protein 3 (Homo sapiens) (UniProt Q9UM47). The experiment in a line: small molecules binding NOTCH3 protein – biochemical, 635/667 nm fluorescence, primary screen (AID 1096). The note with it: small-molecule microarray, 635 nm fluorescence, higher = more signal.
Assay [20] is described as follows: probe aEGFR binding to arrayed compounds – biochemical, biotinylated probe, 635/667 nm fluorescence, primary screen (AID 1097).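 Also: probe is a biotinylated anti-EGFR antibody binding compounds printed on slides; score combines fluorescence near 667 nm and signal to noise of each spot.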 The note with it: small-molecule microarray, higher = more signal.

Sequence of Torsin-1A-interacting protein 2 (Homo sapiens) (Q8NFQ8 whole entry, looked up): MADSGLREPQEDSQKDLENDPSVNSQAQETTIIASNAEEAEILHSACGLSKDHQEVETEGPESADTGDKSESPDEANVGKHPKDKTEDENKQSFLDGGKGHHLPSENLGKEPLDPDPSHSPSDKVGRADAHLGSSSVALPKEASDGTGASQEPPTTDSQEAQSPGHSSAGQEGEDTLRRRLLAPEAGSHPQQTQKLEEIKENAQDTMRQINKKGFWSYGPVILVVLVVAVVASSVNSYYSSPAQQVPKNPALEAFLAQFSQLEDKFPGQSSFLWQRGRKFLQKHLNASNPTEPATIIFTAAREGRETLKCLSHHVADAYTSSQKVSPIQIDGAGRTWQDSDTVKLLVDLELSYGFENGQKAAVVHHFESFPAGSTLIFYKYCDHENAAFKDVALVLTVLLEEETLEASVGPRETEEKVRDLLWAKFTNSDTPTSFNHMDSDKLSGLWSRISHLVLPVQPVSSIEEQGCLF
Sequence of Neurogenic locus notch homolog protein 2 (Homo sapiens) (Q04721 whole entry, looked up, canonical isoform): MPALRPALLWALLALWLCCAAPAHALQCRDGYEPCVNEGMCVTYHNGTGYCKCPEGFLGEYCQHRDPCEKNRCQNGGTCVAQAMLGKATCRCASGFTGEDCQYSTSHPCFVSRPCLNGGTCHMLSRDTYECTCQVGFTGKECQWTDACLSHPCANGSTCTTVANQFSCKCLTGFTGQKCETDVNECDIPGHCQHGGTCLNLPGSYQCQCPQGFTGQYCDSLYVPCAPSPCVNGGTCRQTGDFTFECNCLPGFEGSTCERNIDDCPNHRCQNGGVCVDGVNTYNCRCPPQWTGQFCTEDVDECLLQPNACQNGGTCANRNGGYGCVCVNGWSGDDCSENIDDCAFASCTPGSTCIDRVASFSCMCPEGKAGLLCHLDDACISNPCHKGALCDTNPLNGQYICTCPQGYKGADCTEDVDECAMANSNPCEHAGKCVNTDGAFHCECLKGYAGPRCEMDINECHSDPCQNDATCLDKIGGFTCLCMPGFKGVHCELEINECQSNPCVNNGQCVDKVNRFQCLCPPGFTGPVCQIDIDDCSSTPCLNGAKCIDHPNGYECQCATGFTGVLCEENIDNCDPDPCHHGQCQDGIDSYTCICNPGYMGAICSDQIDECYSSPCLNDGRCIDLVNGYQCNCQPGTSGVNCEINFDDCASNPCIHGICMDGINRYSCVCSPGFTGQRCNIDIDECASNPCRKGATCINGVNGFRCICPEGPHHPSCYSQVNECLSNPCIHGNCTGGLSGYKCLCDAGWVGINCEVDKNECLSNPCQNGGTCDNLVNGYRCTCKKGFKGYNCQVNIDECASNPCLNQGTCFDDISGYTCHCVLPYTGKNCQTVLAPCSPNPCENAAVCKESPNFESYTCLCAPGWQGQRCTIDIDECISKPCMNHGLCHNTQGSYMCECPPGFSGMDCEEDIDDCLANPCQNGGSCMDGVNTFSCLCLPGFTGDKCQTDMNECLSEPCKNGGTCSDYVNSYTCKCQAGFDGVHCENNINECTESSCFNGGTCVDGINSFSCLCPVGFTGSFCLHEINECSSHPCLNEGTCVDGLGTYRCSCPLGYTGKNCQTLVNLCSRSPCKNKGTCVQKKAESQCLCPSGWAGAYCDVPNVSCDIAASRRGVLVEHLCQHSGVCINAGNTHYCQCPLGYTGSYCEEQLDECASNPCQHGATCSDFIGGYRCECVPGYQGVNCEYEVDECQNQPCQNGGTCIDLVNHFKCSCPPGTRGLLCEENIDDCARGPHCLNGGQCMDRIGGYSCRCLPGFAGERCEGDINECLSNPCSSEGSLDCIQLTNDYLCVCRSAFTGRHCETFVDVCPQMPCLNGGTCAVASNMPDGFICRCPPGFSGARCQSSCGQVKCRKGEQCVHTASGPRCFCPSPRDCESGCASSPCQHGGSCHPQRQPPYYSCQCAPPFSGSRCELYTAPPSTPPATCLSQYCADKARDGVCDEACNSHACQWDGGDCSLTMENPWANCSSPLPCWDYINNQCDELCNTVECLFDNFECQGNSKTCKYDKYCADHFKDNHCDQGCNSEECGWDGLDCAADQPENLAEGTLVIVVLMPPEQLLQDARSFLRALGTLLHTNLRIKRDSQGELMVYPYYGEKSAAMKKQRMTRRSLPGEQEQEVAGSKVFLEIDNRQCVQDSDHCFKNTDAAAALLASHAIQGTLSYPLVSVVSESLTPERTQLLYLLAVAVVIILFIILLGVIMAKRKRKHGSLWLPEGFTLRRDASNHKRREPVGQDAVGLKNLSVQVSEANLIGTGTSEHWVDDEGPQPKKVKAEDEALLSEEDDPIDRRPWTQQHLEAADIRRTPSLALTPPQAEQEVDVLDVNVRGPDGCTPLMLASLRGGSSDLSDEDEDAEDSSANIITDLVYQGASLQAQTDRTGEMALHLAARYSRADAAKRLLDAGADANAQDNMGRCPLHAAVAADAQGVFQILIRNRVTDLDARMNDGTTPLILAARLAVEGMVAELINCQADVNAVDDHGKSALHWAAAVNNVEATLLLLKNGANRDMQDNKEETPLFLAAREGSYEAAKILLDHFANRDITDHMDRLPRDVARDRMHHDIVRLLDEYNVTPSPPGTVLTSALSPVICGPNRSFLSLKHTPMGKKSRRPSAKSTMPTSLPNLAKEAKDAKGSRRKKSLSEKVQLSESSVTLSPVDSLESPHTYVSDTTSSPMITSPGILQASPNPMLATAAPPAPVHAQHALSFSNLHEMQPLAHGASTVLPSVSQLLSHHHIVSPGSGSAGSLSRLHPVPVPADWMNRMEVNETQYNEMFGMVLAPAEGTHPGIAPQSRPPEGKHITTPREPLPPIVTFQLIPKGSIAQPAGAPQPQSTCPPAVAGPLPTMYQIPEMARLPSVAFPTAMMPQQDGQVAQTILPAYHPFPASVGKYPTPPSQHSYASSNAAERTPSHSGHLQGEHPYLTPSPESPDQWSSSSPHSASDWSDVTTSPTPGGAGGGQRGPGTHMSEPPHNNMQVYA
Sequence of Pro-neuregulin-1, membrane-bound isoform (Homo sapiens) (Q02297 whole entry, looked up, the tested form may be a part, canonical isoform): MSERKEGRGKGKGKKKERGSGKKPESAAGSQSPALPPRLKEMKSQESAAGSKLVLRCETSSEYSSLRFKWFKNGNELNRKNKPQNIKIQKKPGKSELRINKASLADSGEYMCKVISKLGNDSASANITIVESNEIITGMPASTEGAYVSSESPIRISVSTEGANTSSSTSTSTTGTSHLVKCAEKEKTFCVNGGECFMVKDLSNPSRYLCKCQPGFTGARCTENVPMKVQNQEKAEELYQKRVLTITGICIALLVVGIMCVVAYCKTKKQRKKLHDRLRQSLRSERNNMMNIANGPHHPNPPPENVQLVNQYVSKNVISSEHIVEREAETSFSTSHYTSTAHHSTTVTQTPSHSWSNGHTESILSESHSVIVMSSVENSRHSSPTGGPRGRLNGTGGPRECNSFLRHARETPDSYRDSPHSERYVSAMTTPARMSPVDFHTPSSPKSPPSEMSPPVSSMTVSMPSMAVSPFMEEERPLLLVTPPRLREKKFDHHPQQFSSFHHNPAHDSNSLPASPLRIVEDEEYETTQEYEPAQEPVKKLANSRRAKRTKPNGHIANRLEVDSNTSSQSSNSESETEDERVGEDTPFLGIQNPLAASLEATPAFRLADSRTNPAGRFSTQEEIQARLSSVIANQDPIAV

`Cc1cc2c(c(=O)o1)[C@H](O)[C@H]1O[C@H]1C2=O`: the composite z-score in assay [1] is 0.0331; in assay [2], 0.357; in [3], -0.175; in assay [4], 0.118; in [5], 0.749; in [6], -0.262. Moreover, the composite z-score is 0.12 in assay [7]; -0.0853 in assay [9]; -0.0994 in [10]; 0.527 in assay [11]; -0.186 in assay [15]; -0.0569 in assay [17]. Besides, the composite z-score in assay [18] is 0.651; in [19] it was 0.312; in assay [20], -0.0007. Moreover, the z-score in assay [8] was -0.924 (inactive); in assay [12], 0.228 (inactive); in [13], -4.24 (inactive); in assay [14] it was -0.643 (inactive); in [16] it was -1.02 (inactive).
Take `COc1ccccc1CN1C(=O)c2ccccc2[C@@]2(Cc3ccccc3N(C(C)C)C2=O)[C@@H]1c1ccc(CO)cc1`: the composite z-score in [1] was -0.111; in assay [2], -0.336; in [3] it was -0.186; in assay [4] it was -0.689; in [5], -0.294; in assay [6] it was -0.0492. In addition, the composite z-score in assay [7] was -0.723; in assay [9] it was 0.351; in assay [10], -0.374; in assay [11] it was 0.303; in assay [15], -0.114; in [17] it was -0.0999. The composite z-score in assay [18] was -0.0723; in assay [19], -0.186; in [20] it was -0.194. The z-score in [8] was -2.45 (inactive); in assay [12] it was -1.69 (inactive); in assay [13], -0.373 (inactive); in assay [14] it was -1.34 (inactive); in assay [16], 1.26 (inactive).
With `C[C@H]1Cc2c(-c3ccccc3)nc3c(c2CO1)CN(CCOc1ccccc1)CC3`, the composite z-score is -0.635 in assay [1]; 0.568 in [2]; -0.113 in assay [3]; 0.739 in [4]; 1.41 in assay [5]; 0.135 in assay [6]. In addition, the composite z-score is 0.991 in [7]; 0.307 in [9]; -0.0708 in assay [10]; 1.56 in assay [11]; 2.3 in [15]; -0.161 in assay [17]. The composite z-score in assay [18] was 0.472; in assay [19], 1.12; in assay [20] it was -0.0114. For the same compound, the z-score in [8] was 0.53 (inactive); in assay [12], -0.0387 (inactive); in assay [13] it was -1.24 (inactive); in assay [14], -0.142 (inactive); in [16], 1.91 (inactive).
For the compound `C=CC[C@@H]1C=C[C@H](ON=C[C@@H](OC)[C@H](C)C=CCC(=O)OC)[C@@H](CO)O1`, the composite z-score was -0.147 in assay [1]; 0.827 in assay [2]; -0.0493 in [3]; 0.223 in assay [4]; -0.203 in [5]; 0.161 in assay [6]. Besides, the composite z-score is 0.528 in assay [7]; 0.0886 in assay [9]; -0.0346 in [10]; 0.325 in [11]; 0.485 in assay [15]; -0.124 in assay [17]. Besides, the results for the composite z-score in assay [18], in assay [19] and in [20] were 0.471, -0.39 and 0.0129, respectively. Besides, the z-score in assay [8] was 0.813 (inactive); in [12], 0.78 (inactive); in assay [13], 0.173 (inactive); in assay [14], 0.634 (inactive); in assay [16], 0.23 (inactive).
Take `O=C1[C@H]2[C@H]3[C@H](O)[C@H](O)CC(=NO[C@@H]4O[C@H](CO)[C@@H](O)[C@H](O)[C@H]4O)[C@@H]3CC[C@H]2C(=O)N1Cc1ccc2c(c1)OCO2`: the composite z-score in [1] was -0.401; in [2] it was -0.271; in assay [3], -0.166; in [4], 0.112; in [5] it was 0.737; in [6], 0.542. The composite z-score in [7] was 0.974; in assay [9], 0.181; in assay [10] it was -0.201; in assay [11], 0.843; in [15], 1.55; in [17], -0.0991. In addition, the composite z-score is 0.388 in [18], 0.786 in assay [19] and -0.0007 in assay [20]. Besides, the z-score in [8] was 0.118 (inactive); in assay [12], -0.0622 (inactive); in assay [13], 0.374 (inactive); in assay [14] it was 0.35 (inactive); in assay [16], -0.244 (inactive).
